Hits are enriched below; roughly 21% of the tested compounds scored in any of these assays.
IL1B secr inh = blocks inflammasome-driven IL-1 beta release. AID 743279. THP-1 LPS/ATP IL-1B secretion, AlphaLISA, 16 h; stronger effect = lower value. activity change, % at 57.5 µM. 360,000 tested, 4.7% active; in the data active means activity change below about -50%; inconclusive means mostly about -30% to -49%
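THP-1 cells pretreated 1 hr with compounds (up to 57.5 uM final), then stimulated with LPS (250 ng/mL final) plus ATP (1.25 mM final); secreted IL-1B measured by AlphaLISA after 16 hr, decreased signal indicating inhibition.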
DT40 TDP1 CPT = growth inhibition of DT40 Tdp1-/-;hTDP1 cells with camptothecin (screen for TDP1 inhibitors) | chicken DT40 Tdp1-/-;hTDP1 cells + 20 nM CPT, ATP luminescence, 48 h | Potency, µM (doses to about 46.2 µM), usual class: inhibitors | 420,000 tested, 12% active; further: nearly all actives have a fitted effect of over 55% in size
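Cell growth measured by CellTiter-Glo luminescence after a minimum 48 h, 37 C compound exposure with 20 nM CPT in Tdp1-knockout DT40 cells stably expressing hTDP1, seeded 400/well; qHTS titration format.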
DRD3 agonist = D3 dopamine receptor (human) agonism; D3R DiscoveRx beta-arrestin cells, luminescence, 90 min; 410,000 tested, 0.58% active; max activation, %; AID 652048; P35462; in the data active means max activation above about 30%
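Agonist-mode cell screen: cells plated at 1500/well and incubated overnight at 37 °C, then exposed to library compounds for 90 min at 37 °C. Detection reagent was added for 30–60 min at room temperature, and luminescence was read.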
D3 antag = D3 dopamine receptor (human) antagonism. D3R cells, DiscoveRx beta-arrestin luminescence, antagonist mode; stronger effect = lower value. max response, negative = inhibition, %. 360,000 tested, 2.5% active. AID 652054; in the data active means max response below about -50%; inconclusive means no clear call, values can overlap the other calls
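Cells plated overnight at 1500 cells/well, then exposed to library compounds with dopamine controls for 90 minutes at 37 degrees C. DiscoveRx reagent added for 30–60 minutes at room temperature; luminescence read, quantitative HTS format.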
ClpP mod = qHTS Assay for Activators of ClpP | 340,000 tested, 1.9% active | ATP-dependent Clp protease proteolytic subunit (Bacillus subtilis (strain 168)), P80244 | AID 651965, 2013 | Potency, µM (top dose mostly 57.5 µM) | purified B. subtilis ClpP, FRET peptide cleavage, 20 min; active means well fitted falling curve with a large enough effect; inconclusive means small, poorly fitted or top-dose-only effect; inactive means no such curve, though single readings can be large or run the other way; further: the source files actives as falling curves though it sought activators and does not explain the sign; nearly all actives have a fitted effect of over 65% in size
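ClpP 10 microg/mL final, pH 8 Tris/KCl buffer with BSA, glycerol, Tween-20; compound pinned in; FRET-FV substrate; RT 20 min; Ex320/Em430; ΔFRET vs ADEP 5.8 microM, DMSO, no enzyme.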
TDP1 cell noCPT = qHTS for Inhibitors of human tyrosyl-DNA phosphodiesterase 1 (TDP1): qHTS in cells in absence of CPT; AID 686978, 2013; 420,000 tested, 15% active; Potency, µM (highest dose often 46.2 µM), usual class: inhibitors; DT40 Tdp1-/- hTDP1 cells, no CPT, ATP luminescence, 48 h; further: nearly all actives have a fitted effect of over 55% in size
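Cells were dispensed at 400 per well, compounds added by pin tool, plates incubated ≥48 hr at 37 °C, then CellTiter-Glo added for 30 min at room temperature before luminescence reading. Line: DT40 Tdp1-/- complemented with hTDP1; camptothecin omitted.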
Numbers stand for hits; . = inactive; ? = inconclusive; / = no result given; ! = repeats disagree. Unless noted, the call rests on the fitted dose curve; in most records, active means well fitted inhibition curve with a large enough effect; inconclusive means small, poorly fitted or top-dose-only effect; inactive means flat fitted curve, though single readings scatter.

SMILES	IL1B secr inh	DT40 TDP1 CPT	DRD3 agonist	D3 antag	ClpP mod	TDP1 cell noCPT
CCn1nnc(NC(=O)Cc2ccc(Cl)cc2)n1	.	.	.	.	.	.
O=c1c2cn[nH]c2nc(SCc2cccc(Br)c2)n1-c1ccc(Cl)cc1	/	?	.	/	.	?
OC(COc1ccccc1)CN1CCN(c2ncccn2)CC1 (configuration not stated)	.	.	.	?	.	.
CCCNCC1C(Oc2ccc(Cl)cc2Cl)C(=O)N1c1cccc(C)c1C (configuration not stated)	-53	?	.	?	.	18µM
COc1ccc(CNC(=O)CCC2N=C3c4ccccc4N=C(SCc4cccc(F)c4)N3C2=O)cc1 (configuration not stated)	/	?	.	/	.	?
CCOC(=O)c1ccc(CN(Cc2ccc(C)cc2)S(=O)(=O)c2ccc(NC(C)=O)cc2)cc1	/	?	.	/	.	15µM
CCN1CCc2c(sc(NC(=O)c3ccc(S(=O)(=O)N4CCOCC4)cc3)c2C(N)=O)C1	?	?	.	?	.	?
CCCCOc1ccc(C(=O)Nc2cc(-c3cn4cccnc4n3)ccc2OC)cc1	/	.	.	/	.	.
O=c1[nH]c2cc3c(cc2cc1CN(Cc1nnnn1C1CCCC1)C1CCCC1)OCCO3	.	16µM	.	.	32µM	26µM
C[C@H](CCC(=O)O)[C@H]1CC[C@H]2[C@H]3C(C[C@H](O)[C@]12C)[C@@]1(C)CC[C@@H](O)C[C@H]1C[C@H]3O (some centres not stated)	/	.	/	/	/	.
C[C@@H](C(=O)Nc1cc(C(F)(F)F)ccc1N1CCOCC1)N1C(=O)C2CC=CCC2C1=O (some centres not stated)	.	.	.	.	/	.
C#CCSc1nc(=O)c2cccnc2n1-c1ccc(C)cc1	.	5.2µM	.	.	/	5.8µM
CCCNC(=O)C1(C)CCN(Cc2cc(-c3ccccc3)on2)C1 (configuration not stated)	.	?	.	.	.	15µM
CCc1ccc(S(=O)(=O)/N=C2\C=C(Nc3cccc(C(=O)O)c3)C(=O)c3ccccc32)cc1	-101	18µM	.	-93	/	16µM
Cc1cccc(CC(=O)NC2CC(=O)N(c3cccc(F)c3)C2)c1 (configuration not stated)	/	.	.	/	.	.
CCOC(=O)/C(C#N)=C1/C=C(C)NC(c2ccccc2O)=N1	-63.9	14.6µM	.	.	.	20.6µM
COc1ccc(S(=O)(=O)N2CCCCC2)cc1NC(=O)CCNC(=O)c1ccc(Br)cc1	.	?	.	.	.	?
Cc1sc2ncnc(N3CCN(S(=O)(=O)c4ccc(F)cc4)CC3)c2c1C	-57	?	.	.	/	12µM
O=C(c1cn(-c2ccccc2)nc1-c1cccs1)N(CCO)Cc1ccccc1	.	.	.	.	.	18µM
O=c1cc(-c2ccccc2)nc2c(-c3ccccc3)c(C(F)(F)F)[nH]n12	.	?	.	.	/	?
Cc1cccc(NC(=S)NCc2ccc(F)cc2)c1C	.	.	.	.	.	.
CC(=O)Nc1ccc(NC(=O)c2cc(=O)c3cc(C)c(C)cc3o2)cc1	.	.	.	.	.	.
CC(=O)O[C@H]1C[C@@]2(O)[C@@H](OC(=O)c3ccccc3)C3[C@@](C)([C@@H](O)C[C@H]4OC[C@@]34OC(C)=O)[C@@H](O)[C@H](OC(C)=O)C(=C1C)C2(C)C (some centres not stated)	.	16µM	.	.	.	18µM
Cc1cc(Br)cn2c(Cc3cccc(F)c3)c(-c3ccc(F)cc3)nc12	.	?	.	.	.	?
COc1cccc(OCC(O)CN2CCN(c3ccccn3)CC2)c1 (configuration not stated)	.	.	35	?	.	.
SMILES	IL1B secr inh	DT40 TDP1 CPT	DRD3 agonist	D3 antag	ClpP mod	TDP1 cell noCPT
CCN(CC)CCCNC(=O)c1ccc(Cn2c(SCc3ccccc3)nc3cccnc32)cc1	/	?	.	/	.	?
CCn1c2ccccc2c2cc(N=C3SC(CC(=O)Nc4ccccc4OC)C(=O)N3CCOC)ccc21 (configuration not stated)	.	?	.	.	.	?
CCCn1c(N)c(C(=O)CSc2nc3ccccc3s2)c(=O)[nH]c1=O	.	21µM	.	.	.	16µM
COc1ccc2c(CC(=O)Nc3ccc4nc(N5CCOCC5)sc4c3)coc2c1	.	?	.	.	.	?
Cc1c(Cc2ccccc2)c(=O)oc2cc(OCC(=O)N[C@@H](Cc3ccccc3)C(=O)O)ccc12	.	.	.	.	.	.
Cc1nc2ccccn2c1C(=O)NNS(=O)(=O)c1ccc(C(C)(C)C)cc1	.	8.2µM	.	.	.	6.51µM
CC(C)(C)OC(=O)N1CCC(c2c(C(=O)NCCN3CCOCC3)cnn2-c2cccc(F)c2)CC1	/	.	.	/	.	.
CC(C)CCNC(=O)c1ccc(CSCc2cccc(F)c2)o1	-63	?	.	.	.	.
Cc1cnc(C(=O)OCC(=O)Nc2cccc(S(=O)(=O)N3CCOCC3)c2)cn1	.	.	.	.	.	.
COCCNC(=O)C1Cc2c(ccc3ccccc23)O1 (configuration not stated)	.	.	.	.	.	.
CC(=O)Nc1ccc(NC(=O)c2cccc(C(=O)OC(C)C)n2)cc1	.	.	.	.	.	?
Cc1c(NC(=O)Nc2ccc(Cl)c(Cl)c2)sc2nc3n(c(=O)c12)CCC(C)CC3 (configuration not stated)	/	5.2µM	.	/	.	8.2µM
CCC(C)n1c(=N)c(C(=O)NC2CCCCC2)cc2c(=O)n3ccccc3nc21 (configuration not stated)	/	?	.	/	.	16µM
COc1cccc(CNC(=O)c2cc3cc(C)ccc3n2C)c1	/	.	.	/	.	.
CC(=O)c1cccc(-c2ccnc3c2CC(C(=O)Nc2ccc(F)c(Cl)c2)O3)c1 (configuration not stated)	.	18µM	.	.	.	21µM
Cc1ccccc1C(OCCN(C(C)C)C(C)C)c1ccccc1 (configuration not stated)	-53	?	.	.	.	?
Cc1cc(C)c(S(=O)(=O)N2CCOCC2)c(C)c1N(C)S(=O)(=O)c1ccccc1	.	.	.	.	.	?
CN(C)CCNC(=O)c1cccc(-c2cc(NC=O)c3ncc(-c4cccc(C(F)(F)F)c4)n3c2)c1	-109.0	3.26µM	.	-52.1	.	5.17µM
CCOC(=O)c1c(NC(=O)Cn2nnc(-c3ccc(Cl)cc3)n2)sc(C)c1C	.	.	.	.	25.1µM	.

Bioassay records from PubChem.
